# Values joined by “and” are separate entries in the source; they are usually repeats but may differ in a detail not shown here. Equal entries are not always repeated. Inconclusive results are not listed. Active and inactive are the calls of the source. Calls come from the whole dose curve; as a rule, active = well fitted inhibition curve with a large enough effect; inconclusive = small, poorly fitted or top-dose-only effect; inactive = flat fitted curve, though single readings scatter.
# Tested on: HaCat
# Assay: Cytotoxic Profiling of Annotated Libraries Using Quantitative High-Throughput Screening (AID 1296008); note: nearly all actives have a fitted effect of over 60% in size
# Conditions: Five cell lines viability, CellTiter-Glo ATP luminescence, 48-72 h; max response: active compounds read low
# How it was run: (§1)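 Cytotoxicity was measured as CellTiter-Glo ATP luminescence, read after 10 min at room temperature. Compound treatment of the cells lasted 48 or 72 hr at 37 degrees Celsius in a qHTS format.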
# % is set by controls: 0 for no effect and ±100 for the full control effect.
Compound,max response,outcome
CC(=O)OCC(=O)[C@@]1(O)CCC2C3CCC4=CC(=O)CC[C@]4(C)C3[C@@H](O)C[C@@]21C (some centres not stated),3.13% (inactive),
Cc1ncc(CO)c(CO)c1O,,inactive
C[N+]1(CC2COC(c3ccccc3)(c3ccccc3)O2)CCCCC1 (configuration not stated),-14.4% (inactive),
CN1C(=O)c2ccccc2C1=O,-13.2% (inactive),
Cc1ccc(O)cc1,,inactive
CC1(C)S[C@@H]2[C@H](NC(=O)C(c3ccccc3)S(=O)(=O)O)C(=O)N2[C@H]1C(=O)O (some centres not stated),-6.19% (inactive),
Cc1nc([N+](=O)[O-])cn1-c1ccc([N+](=O)[O-])cc1,,inactive
OCCCc1ccccc1,-3% (inactive),
CN1C(CSCC(F)(F)F)Nc2cc(Cl)c(S(N)(=O)=O)cc2S1(=O)=O (configuration not stated),4.02% (inactive),
Cc1ccccc1N1CCN(CCc2nnc3n2CCCC3)CC1,-11.8% (inactive),
O=C(O)c1[nH]n(-c2ccc(S(=O)(=O)O)cc2)c(=O)c1N=Nc1ccc(S(=O)(=O)O)cc1,,inactive
C[N+](C)(CCOc1ccccc1)Cc1cccs1,2.51% (inactive),
CC(=O)CC/C=C(\C)CC/C=C(\C)CC/C=C(\C)CCC=C(C)C,-9.87% (inactive),
CCCCC(CC)COC(=O)c1ccccc1C(=O)O (configuration not stated),-1.62% (inactive),
CC(=O)OCC[N+](C)(C)C,-14.7% (inactive),
CCOc1ccc(NS(=O)(=O)c2ccc(N)cc2)nn1,1.89% (inactive),
CC(C)C(C)(C)C(C)(C)C(C)(C)S,4.37% (inactive),
C=CCOc1cc(Cl)ccc1C(=O)NCCN(CC)CC,,inactive
Cn1cc(S(C)=O)c(=O)c2ccc(F)cc21 (configuration not stated),-31% (inactive),
Nc1nnnn1-c1ccccc1,-26.2% (inactive),
OC[C@]1(O)OC[C@@H](O)[C@H](O)[C@@H]1O,-0.702% (inactive),
O=C(O)Cc1ccc(OCCNC[C@H](O)c2ccccc2)cc1,2.67% (inactive),
O=C(O)c1ccccc1S,1.95% (inactive),

# Tested on: KB-3-1
# Assay: as above
# Conditions: Five cell lines viability, CellTiter-Glo ATP luminescence, 48-72 h; max response: active compounds read low
# How it was run: as §1
Compound,max response,outcome
N=C(N)c1ccc(OCCCOc2ccc(C(=N)N)cc2)cc1,-29% (inactive),
O=C(OCC(COC(=O)c1cccnc1)(COC(=O)c1cccnc1)COC(=O)c1cccnc1)c1cccnc1,-20.2% (inactive),
O=C(O)c1ccccc1Nc1cc(Cl)ccc1C(=O)O,-6.82% (inactive),
CCO[C@H](Cc1ccc(OCCc2ccc(OS(C)(=O)=O)cc2)cc1)C(=O)O,-10.5% (inactive),
C=CC[N+]1([C@H]2C[C@H]3[C@@H]4CC[C@H]5C[C@H](OC(C)=O)[C@@H](N6CCCCC6)C[C@]5(C)[C@H]4CC[C@]3(C)[C@H]2OC(=O)CC)CCCCC1,,inactive
CC(CCc1ccc2c(c1)OCO2)NN (configuration not stated),-13.1% (inactive),
C[C@@]12CCC[C@H]1[C@@H]1CC[C@H]3C[C@@H](O)CC[C@]3(C)[C@H]1CC2,-1.74% (inactive),
Nc1c[n+](N2CCOCC2)no1,-10.9% (inactive),
CC(C(=O)O)c1ccc(/C=C2\CCCCC2=O)cc1 (configuration not stated),,inactive
O=C(CCCCC(=O)Nc1c(I)cc(I)c(C(=O)O)c1I)Nc1c(I)cc(I)c(C(=O)O)c1I,-11.9% (inactive),
NC(=O)COCCN1CCN(C(c2ccccc2)c2ccc(Cl)cc2)CC1 (configuration not stated),-17.1% (inactive),
C1=CC2C3C=CC(C3)C2C1 (configuration not stated),-6.71% (inactive),
CCOC(=O)OCC/C(SC(=O)OCC)=C(\C)N(C=O)Cc1cnc(C)nc1N,-13.2% (inactive),
COc1cc(NS(=O)(=O)c2ccc(N)cc2)nc(C)n1,,inactive
CCC(C(=O)NC(=O)NC(C)=O)c1ccccc1 (configuration not stated),0.82% (inactive),
O=P(O)(O)OCC(O)CO (configuration not stated),-6.39% (inactive),
CC(=O)OCC(=O)[C@@]1(O)CCC2C3CCC4=CC(=O)CC[C@]4(C)C3[C@@H](O)C[C@@]21C (some centres not stated),0.5% (inactive),
Cc1ncc(CO)c(CO)c1O,-24.2% (inactive),
C[N+]1(CC2COC(c3ccccc3)(c3ccccc3)O2)CCCCC1 (configuration not stated),-21.8% (inactive),
CN1C(=O)c2ccccc2C1=O,-21% (inactive),
Cc1ccc(O)cc1,-1.63% (inactive) and -10.4% (inactive),
CC1(C)S[C@@H]2[C@H](NC(=O)C(c3ccccc3)S(=O)(=O)O)C(=O)N2[C@H]1C(=O)O (some centres not stated),-0.526% (inactive),
Cc1nc([N+](=O)[O-])cn1-c1ccc([N+](=O)[O-])cc1,5.55% (inactive),
OCCCc1ccccc1,-4.85% (inactive),

# From PubChem BioAssay (NCATS)
